Assay in all cases: qHTS profiling for inhibitors of Plasmodium falciparum proliferation (AID 504749); further: nearly all actives have a fitted effect of over 60% in size
Holding throughout (conditions): P. falciparum in erythrocytes, SYBR Green DNA, 72 h; series mostly up to 28.7 µM

One assay deals with DIV17. A digest of the protocol: (§1)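 P. falciparum-infected erythrocytes (0.3% parasitemia, 2.5% hematocrit) incubated with compound 72 h at 37 C, 5% CO2. Parasite DNA detected by SYBR Green after lysis, overnight at room temperature; normalised to 0.29 uM artemisinin and DMSO.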
The subject of the next assay is DIV30. Put shortly:
as §1

Another assay has as its system Dd2. A digest of the protocol:
as §1

A further assay concerns ECU. A digest of the protocol: as §1
A further assay deals with FAB9. A digest of the protocol: as §1
The next assay has as its system GB4. Put shortly: as §1
The test system of a further assay is HB3. A digest of the protocol: as §1
The next assay has as its system ICS. Put shortly: as §1
In another assay the test system is JCK. A digest of the protocol: as §1
In another assay the test system is N140. Put shortly:
as §1

The test system of another assay is P93_24. A digest of the protocol: as §1
In the next assay the test system is P94_40. A digest of the protocol: as §1
The subject of another assay is PAD. Put shortly: as §1
The next assay deals with PC15. A digest of the protocol:
as §1

A further assay relates to PC26. Put shortly: as §1
A further assay has as its system PC49. Put shortly:
as §1

For another assay, the system named is SC27B. A digest of the protocol: as §1
The next assay has as its system TAB109. Put shortly:
as §1

Another assay relates to TAB113. A digest of the protocol:
as §1

The subject of a further assay is TAB165. A digest of the protocol:
as §1

Structures are written as SMILES. Records with an inconclusive call do not appear. Active and inactive are the calls of the source. The call rests on the fitted dose curve; in most records, active means well fitted inhibition curve with a large enough effect; inconclusive means small, poorly fitted or top-dose-only effect; inactive means flat fitted curve, though single readings scatter.
Potency means the concentration at half of the fitted maximal effect.

Consider `C[N+]1(CC2COC(c3ccccc3)(C3CCCCC3)O2)CCCCC1` (stereo not given), for which the Potency with DIV17 is 6010 nM (active); in the assay on DIV30, 6750 nM (active); in the assay on Dd2, 7080 nM (active); in the assay on ECU, 4470 nM (active); in the assay on FAB9, 3160 nM (active); with GB4 it was 3380 nM (active). The Potency in the assay with HB3 is 4470 nM (active); in the assay with ICS, 4470 nM (active); with JCK, 12600 nM (active); with N140, 11200 nM (active); in the assay with P93_24 it was 6310 nM (active); in the assay with P94_40 it was 4470 nM (active). For the same compound, the Potency was 5010 nM (active) in the assay with PAD; 5620 nM (active) in the assay with PC15; 4260 nM (active) in the assay with PC26; 6310 nM (active) with PC49; 7080 nM (active) in the assay on SC27B; 6310 nM (active) in the assay with TAB109. Further, the Potency in the assay on TAB113 and in the assay with TAB165 was 5010 nM (active) each time.

As to `O=C(O)Cc1csc(-c2ccc(Cl)cc2)n1`, the Potency entry in the assay on DIV17, in the assay with DIV30, in the assay with Dd2, with ECU, in the assay with FAB9 and in the assay on GB4 was “inactive” in each case. The Potency result with HB3, with ICS, in the assay on JCK, with N140, with P93_24 and with P94_40 was “inactive” in each case. Besides, the Potency result in the assay on PAD, with PC15, in the assay on PC26, with PC49, with SC27B and in the assay with TAB109 was “inactive” each time. The Potency entry in the assay on TAB113 and in the assay with TAB165 was “inactive” each time.

For the compound `CC(=O)Nc1ccc(OC(=O)c2ccccc2OC(C)=O)cc1`, the Potency result in the assay with DIV17, in the assay with DIV30, in the assay on Dd2, in the assay with ECU, in the assay with FAB9 and in the assay on GB4 was “inactive” in each case. In addition, the Potency entry in the assay with HB3, with ICS, in the assay with JCK, in the assay on N140, with P93_24 and in the assay with P94_40 was “inactive” in each case. Besides, the Potency result in the assay with PAD, in the assay on PC15, in the assay with PC26, in the assay on PC49, in the assay on SC27B and with TAB109 was “inactive” in each case. For the same compound, the Potency entry in the assay with TAB113 and with TAB165 was “inactive” in each case.

On to `OCc1ccccn1`, for which the Potency result in the assay on DIV17, in the assay on DIV30, with Dd2, with ECU, with FAB9 and in the assay with GB4 was “inactive” throughout. The Potency result in the assay on HB3, in the assay on ICS, with JCK, with N140, in the assay with P93_24 and in the assay on P94_40 was “inactive” each time. Further, the Potency entry in the assay on PAD, with PC15, with PC26, with PC49, in the assay with SC27B and in the assay with TAB109 was “inactive” throughout. The Potency entry in the assay with TAB113 and with TAB165 was “inactive” in each case.

For `O=c1[nH]c(=O)n([C@H]2C[C@H](O)[C@@H](CO)O2)cc1F`, the Potency result in the assay with DIV17, with DIV30, in the assay on Dd2, in the assay with ECU, in the assay with FAB9 and with GB4 was “inactive” in each case. For the same compound, the Potency entry in the assay on HB3, in the assay with ICS, in the assay on JCK, in the assay on N140, in the assay with P93_24 and in the assay on P94_40 was “inactive” each time. Besides, the Potency entry with PAD, in the assay on PC15, with PC26, in the assay on PC49, with SC27B and with TAB109 was “inactive” each time. Moreover, the Potency entry in the assay on TAB113 and in the assay on TAB165 was “inactive” throughout.

For `O=C(O)CCNC(=O)c1ccccc1`, the Potency entry in the assay with DIV17, in the assay with DIV30, in the assay on Dd2, with ECU, in the assay on FAB9 and in the assay with GB4 was “inactive” in each case. The Potency entry in the assay on HB3, in the assay with ICS, with JCK, in the assay with N140, in the assay on P93_24 and with P94_40 was “inactive” in each case. Further, the Potency result in the assay on PAD, with PC15, in the assay with PC26, with PC49, in the assay with SC27B and in the assay with TAB109 was “inactive” throughout. The Potency result in the assay on TAB113 and with TAB165 was “inactive” in each case.

Turning to `Cc1nc(-c2ccc(Cl)cc2)oc1COC(C)(C)C(=O)O`, the Potency result in the assay on DIV17, in the assay on DIV30, in the assay with Dd2, in the assay with ECU, in the assay on FAB9 and in the assay on GB4 was “inactive” throughout. For the same compound, the Potency result in the assay with HB3, with ICS, with JCK, in the assay with N140, in the assay on P93_24 and in the assay on P94_40 was “inactive” in each case. The Potency entry with PAD, in the assay on PC15, in the assay on PC26, in the assay with PC49, in the assay on SC27B and in the assay on TAB109 was “inactive” each time. The Potency result in the assay on TAB113 and in the assay with TAB165 was “inactive” in each case.

For `CCCCCCCCCCCCCCCCO`, the Potency entry with DIV17, in the assay with DIV30, in the assay on Dd2, in the assay with ECU, in the assay on FAB9 and with GB4 was “inactive” in each case. For the same compound, the Potency entry with HB3, with ICS, in the assay on JCK, in the assay on N140, in the assay with P93_24 and in the assay with P94_40 was “inactive” in each case. In addition, the Potency result in the assay on PAD, in the assay on PC15, in the assay on PC26, with PC49, in the assay with SC27B and with TAB109 was “inactive” throughout. Further, the Potency entry with TAB113 and with TAB165 was “inactive” throughout.

Take `CCCCNC(=O)NS(=O)(=O)c1ccc(N)cc1`: the Potency result in the assay on DIV17, in the assay on DIV30, in the assay on Dd2, with ECU, in the assay on FAB9 and in the assay on GB4 was “inactive” each time. Besides, the Potency result with HB3, with ICS, in the assay with JCK, in the assay on N140, with P93_24 and in the assay on P94_40 was “inactive” in each case. For the same compound, the Potency entry in the assay with PAD, with PC15, in the assay with PC26, in the assay on PC49, in the assay with SC27B and in the assay with TAB109 was “inactive” each time. For the same compound, the Potency entry in the assay on TAB113 and in the assay on TAB165 was “inactive” each time.

As for `O=C1C(=O)c2ccccc2C(O)=C1C1CCC(c2ccc(Cl)cc2)CC1` (stereo not given), the Potency is 9.1 nM (active) in the assay with DIV17; 5.1 nM (active) in the assay on DIV30; 3.5 nM (active) in the assay with Dd2; 3.2 nM (active) in the assay on ECU; 3.2 nM (active) in the assay on FAB9; 4.1 nM (active) with GB4. The Potency was 2.8 nM (active) in the assay with HB3; 2 nM (active) with ICS; 5.6 nM (active) with JCK; 5 nM (active) with N140; 4 nM (active) in the assay on P93_24; 7.1 nM (active) in the assay with P94_40. Also, the Potency in the assay on PAD is 4.5 nM (active); in the assay on PC15, 4.5 nM (active); with PC26 it was 5.7 nM (active); in the assay on PC49 it was 5 nM (active); in the assay with SC27B, 0.7 nM (active); with TAB109 it was 2.5 nM (active). For the same compound, the Potency in the assay with TAB113 is 2 nM (active); with TAB165, 10 nM (active).

As to `Cc1ccc(S(=O)(=O)NC(=O)NC2CCCC2)cc1`, the Potency entry in the assay with DIV17, in the assay on DIV30, with Dd2, with ECU, in the assay on FAB9 and in the assay with GB4 was “inactive” throughout. Besides, the Potency result with HB3, in the assay with ICS, with JCK, with N140, with P93_24 and with P94_40 was “inactive” throughout. The Potency entry with PAD, in the assay on PC15, in the assay with PC26, in the assay on PC49, with SC27B and with TAB109 was “inactive” each time. Further, the Potency entry in the assay on TAB113 and in the assay with TAB165 was “inactive” each time.

On to `CC(=O)Oc1ccc(C)cc1`, for which the Potency entry in the assay with DIV17, in the assay with DIV30, in the assay with Dd2, with ECU, with FAB9 and with GB4 was “inactive” in each case. Further, the Potency entry in the assay with HB3, with ICS, with JCK, in the assay on N140, in the assay on P93_24 and with P94_40 was “inactive” each time. Also, the Potency result in the assay with PAD, with PC15, in the assay on PC26, with PC49, in the assay on SC27B and in the assay on TAB109 was “inactive” throughout. Moreover, the Potency entry in the assay on TAB113 and in the assay with TAB165 was “inactive” each time.

Take `CCCCC(CC)COC(=O)c1ccc(N(C)C)cc1` (stereo not given): the Potency result in the assay with DIV17, in the assay on DIV30, with Dd2, with ECU, with FAB9 and with GB4 was “inactive” each time. Besides, the Potency result with HB3, with ICS, in the assay with JCK, in the assay with N140, in the assay with P93_24 and in the assay on P94_40 was “inactive” throughout. For the same compound, the Potency entry in the assay with PAD, in the assay on PC15, in the assay on PC26, with PC49, in the assay with SC27B and with TAB109 was “inactive” each time. Further, the Potency entry in the assay on TAB113 and in the assay with TAB165 was “inactive” throughout.
